The values that follow come from PubChem BioAssay AID1224897 (Sanford-Burnham Center for Chemical Genomics, 2016).

This is one part of the list. Calls of active or inactive are those of the source. No rule for the calls is given here.

For this assay, the target named is Hepatocyte nuclear factor 4-alpha (Homo sapiens) (UniProt P41235). In words: HNF4-alpha DNA association modulation retest – biochemical, fluorescence polarization, FITC-DNA, confirmation (AID 1224897). Conditions: HNF4A-FITC DNA binding, 1 h, at 12.5 µM, active compounds read high. (Fluorescence polarisation rises when a labelled molecule tumbles more slowly, as on binding a larger partner.)
Sequence of Hepatocyte nuclear factor 4-alpha (Homo sapiens) (P41235 whole entry, looked up): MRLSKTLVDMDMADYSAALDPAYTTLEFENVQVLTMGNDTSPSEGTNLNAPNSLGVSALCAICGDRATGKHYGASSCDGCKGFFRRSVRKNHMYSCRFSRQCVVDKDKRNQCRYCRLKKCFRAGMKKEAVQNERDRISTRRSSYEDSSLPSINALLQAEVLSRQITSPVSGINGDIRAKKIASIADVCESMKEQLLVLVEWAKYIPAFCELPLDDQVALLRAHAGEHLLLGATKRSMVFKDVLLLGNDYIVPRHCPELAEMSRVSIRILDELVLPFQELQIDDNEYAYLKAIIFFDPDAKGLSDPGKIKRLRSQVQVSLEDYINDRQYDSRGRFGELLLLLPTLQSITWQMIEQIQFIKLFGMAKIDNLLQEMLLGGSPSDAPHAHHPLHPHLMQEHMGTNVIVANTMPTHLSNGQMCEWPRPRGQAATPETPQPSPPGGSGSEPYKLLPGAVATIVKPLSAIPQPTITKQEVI

With `COc1ccccc1N=Nc1c(O)[nH]c(=S)[nH]c1=O`, the activity change is 112% (active).
